# Screening results from PubChem BioAssay.
# CYP2C9 activ: CYP2C9 (human) activation | P11712 | recombinant CYP2C9, luciferin-H conversion, luminescence; stronger effect = higher value; factor 1 = untreated enzyme, 0 = blocked | activation factor at 5 µM | actives 1.4% (n = 96,000) | AID 1024;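 active = activation factor of 2 or more for CYP2C9 at a 5 µM dose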;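 note: 0 = sulfaphenazole-blocked wells and 1 = vehicle-only wells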
# CYP2C9 inh: blocks human cytochrome P450 2C9; CYP2C9 Supersomes, luciferin-H conversion, luminescence; P11712; actives 20% (n = 96,000); inhibition, % at 5 µM; AID 777;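 active = blocking of liver enzyme CYP2C9 beyond about 50% at 5 µM, limit read from the data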
# Cav32 inh: blocks human Cav3.2 T-type calcium channel | actives 4% (n = 100,000) | AID 449739 | O95180 | B-score at 10 µM | Cav3.2-expressing cells, Fluo-4 calcium fluorescence FDSS; stronger effect = lower value;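 active = single-dose well whose peak fluorescence ratio is a statistical outlier from its plate by either plate-standardised score or position-corrected B-score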
# CYP2C19 inhib: human CYP2C19 inhibition | P33261 | CYP2C19 Supersomes, luciferin-H EGE luminescence, 30 min | inhibition, % at 5 µM | actives 21% (n = 96,000) | AID 778;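 active = CYP2C19 inhibition above a set limit at 5 µM in the primary screen, cut at about 50% in these data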;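 note: plate controls were negative control wells for no effect and 2.5 mM tranylcypromine positive control for full effect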
# Target sequence (P33261 whole entry, looked up): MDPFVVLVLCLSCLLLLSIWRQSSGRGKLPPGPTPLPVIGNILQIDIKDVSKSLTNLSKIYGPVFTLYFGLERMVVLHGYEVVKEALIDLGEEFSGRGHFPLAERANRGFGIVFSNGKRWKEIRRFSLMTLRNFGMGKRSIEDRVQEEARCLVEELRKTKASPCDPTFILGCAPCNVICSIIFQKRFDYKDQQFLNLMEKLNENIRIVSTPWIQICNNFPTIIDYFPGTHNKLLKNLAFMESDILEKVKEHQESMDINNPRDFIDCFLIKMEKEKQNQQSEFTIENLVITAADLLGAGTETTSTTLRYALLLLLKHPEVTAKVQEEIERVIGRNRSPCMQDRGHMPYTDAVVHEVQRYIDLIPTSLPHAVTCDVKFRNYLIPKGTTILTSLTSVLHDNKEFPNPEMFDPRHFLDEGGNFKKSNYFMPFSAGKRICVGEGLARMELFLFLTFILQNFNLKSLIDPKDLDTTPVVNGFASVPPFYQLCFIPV
# CYP2C19 activ: activators of human cytochrome P450 2C19; 96,000 tested, under 10 active; AID 1025; activation factor at 5 µM; recombinant CYP2C19, luciferin-H EGE luminescence; stronger effect = higher value; 0 = fully inhibited enzyme, 1 = untreated enzyme; P33261;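 active = activation factor of at least 2 at 5 µM in the primary screen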;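 note: 0 = wells with 2.5 mM tranylcypromine and 1 = vehicle-only wells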
# * marks the source's active call; other numbers are inactive results; x = not tested or not shown. Compounds with a hit are over-represented: about 27% of the library has one in this group of screens.
SMILES,CYP2C9 activ,CYP2C9 inh,Cav32 inh,CYP2C19 inhib,CYP2C19 activ
Cc1cccc(NCc2nc(SCC(N)=O)n[nH]2)c1,1,3.4,0.119,30.4,0.7
CCCn1c(CN(C)Cc2ccccc2)nc2c1c(=O)n(C)c(=O)n2C,x,x,-0.314,x,x
CC(=O)Nc1cc(S(=O)(=O)Nc2ccccc2)c(C)cc1C,1.1,-7.8,x,20.7,0.8
N#Cc1cc2c(nc1SCc1ccccc1)CCC2,x,x,-0.14,x,x
O=C(COC(=O)C1(c2ccccc2F)CCCC1)NC1CCS(=O)(=O)C1 (configuration not stated),1,4.8,0.339,12.4,0.9
Brc1ccccc1CN1CCC(N2CCCCC2)CC1,1.1,-6.1,0.881,5.0,0.9
O=C(CSc1nnc(CNC(=O)c2ccccc2F)o1)c1ccccc1,0.6,37.4,0.0254,30.5,0.7
CC1(C)Cc2ccccc2-c2nnc(SCc3ccc(C#N)cc3)n21,0.6,36.5,-1.43,45.0,0.6
CCOc1ccccc1NC(=O)N1CCCC(c2nc3c(nnn3Cc3ccc(C)cc3)c(=O)[nH]2)C1 (configuration not stated),0.9,6.3,-1.16,13.8,0.9
O=C(Nc1cccc(F)c1)C1C2C=CC3(CN(CCCN4CCOCC4)C(=O)C13)O2 (configuration not stated),1.1,-6.8,1.2,-9.3,1.1
Cc1cc(S(=O)(=O)Nc2ccc(N(C)C)cc2)c(C)s1,0,99.6*,-0.607,100.4*,0
CCN(CC)S(=O)(=O)c1cccc(C(=O)N[C@H](C(=O)O)C(C)C)c1,1.1,-5.7,0.299,-15.8,1.2
CC(=O)c1cc(F)c(N2CCN(CCC#N)CC2)cc1C,x,x,-0.648,x,x
CCOC(=O)c1cccc(NC2c3ccccc3C(=O)N2Cc2ccco2)c1 (configuration not stated),0.6,43.6,-6.62*,39.4,0.6
COc1cc(C(=O)OCC(=O)N(C)Cc2ccccc2)cc(OC)c1OC,x,x,0.554,x,x
N#C/C(=C\c1cccs1)Sc1nc2ccccc2s1,0.5,49.7,x,96.1*,0
Cc1ccc(CNC(=O)CSc2nc(N3CCCCC3)nc(N3CCCCC3)n2)cc1,0.9,11.2,-3.79,71.1*,0.3
CCOc1ccc(CCNC(=O)COC(=O)c2cccnc2OCC)cc1OCC,0.1,86.7*,-0.0874,77.0*,0.2
COc1cc(S(=O)(=O)NCCN2CCOCC2)c(OC)cc1Cl,0.9,12.5,-0.564,64.6*,0.4
CCN(CC)C(=O)CN(Cc1ccccc1)S(=O)(=O)c1ccc(F)cc1,1.1,-6.8,-1.19,16.4,0.8
COc1ccc(C2C(C(=O)OCC(=O)Nc3ccc(C)cc3)CCC(=O)N2c2ccc(OC)cc2)cc1 (configuration not stated),0.3,74.5*,0.231,75.2*,0.2
Cc1oc(-c2ccccc2F)nc1CS(=O)(=O)CC(=O)NCc1ccco1,0.7,32.3,x,10.9,0.9
COc1ccc(C(=O)NCC2OCCc3ccccc32)c(O)c1 (configuration not stated),0.5,50.7*,0.045,90.3*,0.1
COc1ccc(C)cc1-n1c(SCC(=O)Nc2cc(C)on2)nc2sc(C)c(C)c2c1=O,0.9,9.6,-1.53,4.1,1
COC(=O)c1ccc2c(c1)C(C)(C)C(/C=C/c1ccc(O)cc1)=[N+]2C,0,98.6*,-4.41,94.7*,0.1
SMILES,CYP2C9 activ,CYP2C9 inh,Cav32 inh,CYP2C19 inhib,CYP2C19 activ
CN(C)S(=O)(=O)c1ccc(C(=O)N(c2ccccn2)c2ccccn2)cc1,0.9,6.7,-0.0846,-3.4,1
CCOC(=O)c1ccc(NS(=O)(=O)c2cnc[nH]2)cc1,0,98.4*,-0.346,28.3,0.7
COC(=O)C(C)Oc1ccc(-c2nccc(-c3cccs3)n2)cc1 (configuration not stated),0.4,64.8*,x,32.5,0.7
COc1ccc(NC(=O)N(CCC(C)C)C(C)c2ccccn2)c(OC)c1 (configuration not stated),0.7,28.2,-2.65,28.9,0.7
COC(=O)C1=C(N)OC2=C(C(=O)CC(C)(C)C2)C1c1cccs1 (configuration not stated),0.2,80.9*,-0.498,72.9*,0.3
CCCCNC(=S)NNC(=O)c1csc2ccccc12,1.7,-70.8,0.561,62.2*,0.4
O=C(c1ccc(Br)cc1)N1CCN(S(=O)(=O)c2ccccc2)CC1,0.6,41.9,-0.089,70.5*,0.3
Cc1csc(NC(=O)C(Cc2ccccc2)n2cccc2)n1 (configuration not stated),0.4,62.6*,-4.92*,37.1,0.6
CN(C1CCS(=O)(=O)C1)S(=O)(=O)c1ccc(N2CCCC2=O)cc1 (configuration not stated),0.8,16.6,0.61,-1.6,1
Cc1ccccc1NC(=O)/C(=C/c1ccccc1)c1ccccc1,0.7,26.3,-4.78*,26.7,0.7
COCc1cc(C)nc(OCC(=O)N/N=C/c2cccc(OC)c2)c1C#N,1.1,-13.2,0.902,-7.3,1.1
C=CCn1c(SCC(=O)Nc2ncc(Cc3cc(Cl)ccc3Cl)s2)nnc1-c1ccncc1,0.8,16.8,0.702,56.1*,0.4
Cc1ccc(S(=O)(=O)n2[nH]c(=O)cc2NC(=O)c2cccs2)cc1,x,x,0.384,x,x
Cc1ccc(/C=C/c2nc3ccccc3s2)s1,0.8,24.4,-0.95,72.1*,0.3
Cc1ccc(C(CC(=O)N2CCOCC2)c2ccco2)cc1 (configuration not stated),0.8,22.5,0.407,83.8*,0.2
CCCCC1=CC2=C(c3ccco3)C(=O)C(C)(OC(=O)c3ccc(OC)cc3)C(=O)C2=CN1C1CCCCC1 (configuration not stated),x,x,-0.833,x,x
CC(C)C(=O)N1CCN(c2nc(-c3ccccc3)c3c(c2C#N)CCCC3)CC1,0.1,94.5*,-5.27*,97.5*,0
O=C(O)C1CC1C(=O)N1CCN(c2ccc(Cl)c(Cl)c2)CC1 (configuration not stated),1.1,-10.7,-0.447,-2.4,1
O=C1c2cccc3c(O)ccc(c23)C(=O)N1Cc1ccccc1,1.5,-50.9,-10.1*,63.5*,0.4
CCOC(=O)C1CCCc2c1[nH]c1c(C(=O)O)cccc21 (configuration not stated),1,2.1,0.993,9.5,0.9
CC1CCCN(C/C(O)=C(\C#N)c2nc3ccccc3[nH]2)C1 (configuration not stated),1,-0.8,0.671,0.1,1
CCC(SC1=NCCS1)C(=O)Nc1nnc(-c2ccccc2OC)s1 (configuration not stated),0.8,15.7,-2.01,-3.0,1
CCOc1cc(/C=C2/C(=N)N3OC(C)=CC3=NC2=O)ccc1OCCOc1ccccc1,0.4,61.7*,0.289,41.3,0.6
Cc1ccc(N(CC(O)CON=C2c3ccccc3-c3ccccc32)S(C)(=O)=O)cc1 (configuration not stated),0.5,53.2*,-2.07,46.9,0.5
O=S1(=O)CCC(N=Cc2cc(Br)ccc2O)C1 (configuration not stated),1.1,-7.8,-11.5*,-11.0,1.1
SMILES,CYP2C9 activ,CYP2C9 inh,Cav32 inh,CYP2C19 inhib,CYP2C19 activ
Cc1ccc2nc(-c3ccc(O)cc3)c(Nc3ccc4c(c3)OCCO4)n2c1,0.5,47.4,-0.165,41.8,0.6
Cc1ccc(S(=O)(=O)N2CCOC2CNC(=O)C(=O)NCc2ccco2)cc1 (configuration not stated),x,x,0.196,x,x
Cc1nnc(SCC(=O)Nc2ccc(S(=O)(=O)N3CCCC3)cc2)n1N,1,4.6,-1.31,-9.7,1.1
CC(=O)c1c(C)[nH]c(C(=O)CSc2nnc(-c3ccccc3)o2)c1C,0.7,28.1,0.176,57.3*,0.4
CCN1C(=O)N[C@@H](c2cccc(F)c2)C(C(=O)OC)=C1C,x,x,0.198,x,x
CCCS/C(N)=N/N=C/c1ccccc1O,0.4,59.1*,-0.0699,78.9*,0.2
